# Experimental data published in PubChem BioAssay (NCATS).
# “And” between values parts separate entries of the source, which are not always exact repeats. Equal values may be shown once. A number with no mark means an inactive call. Inconclusive results are not listed. The source made the active and inactive calls. Unless noted, calls follow the shape of the dose curve; as a rule, active = well fitted curve in either direction with a large enough effect (not every such curve was filed as active); inconclusive = small, poorly fitted or top-dose-only effect, or another doubt; inactive = flat fitted curve, though single readings scatter.
# What was measured:
# [1] = AP1 Signaling Pathway (AID 357); conditions: ME-180 (cervical carcinoma) AP-1-bla reporter, EGF-induced, beta-lactamase ratio, 5 h;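 also: ME-180 reporter cells stimulated with EGF at its EC50 level; % is scaled to controls: 0 for no effect and ±100 for the full control effect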
# Summary of the method: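 Read-out was the 460nm/530nm emission ratio (excitation 405nm) after CCF4 loading for 2.5 hours at room temperature. Cells carried an AP-1-driven beta-lactamase reporter, were stimulated with EC50 EGF plus compound for 5 hours, and AC50 values came from titrations.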
# [2] = molecular target: Cytochrome P450 1A2 (Homo sapiens) (UniProt P05177); test: p450-cyp1a2 (AID 410; calls by dose curve; also: potency is read from the fitted curve at half-maximal effect;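 as to activity change, negative = inhibition: -100% = full effect of reference inhibitor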); conditions: recombinant CYP1A2, luciferin-ME demethylation, luminescence; series mostly up to 57 µM
# Summary of the method: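 20nM CYP1A2, 100uM Luciferin-ME (=Km), 100mM KPO4; cpd 10 min RT; +NADPH regen, 60 min RT; stop/detect 20 min; luminescence. Normalized to furafylline 57 uM = full inhibition.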
# [3] = NFAT Signaling Pathway (AID 444); conditions: Jurkat NFAT-bla M1, carbachol, beta-lactamase ratio, 5 h; at 38 µM (top of the series) unless noted;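 also: carbachol stimulus at about its EC50 of 1 µM final; % is scaled to controls: 0 for no effect and ±100 for the full control effect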
# Summary of the method: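 Jurkat cells with NFAT-driven β-lactamase reporter and co-expressed M1 receptor, stimulated with carbachol (final 1 uM, ~EC50), compound titration, 5 h at 37 °C. CCF4 loaded 1 h at RT; 460/530 nm ratio gave %activity and AC50.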
# [4] = molecular target: Lysosomal acid glucosylceramidase (Homo sapiens) (UniProt P04062); test: Glucocerebrosidase-p2 (AID 348; in the data active = potency below about 10 µM; also: potency is read from the fitted curve at half-maximal effect); conditions: purified GBA, blue fluorogenic substrate, 40 min
# Summary of the method: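 Normal human glucocerebrosidase (0.2 nM) with blue fluorogenic substrate (80 uM final) in citrate/phosphate pH 5.9 with 10mM sodium taurocholate, 0.01% tween-20; 40 min RT, NaOH/glycine stop; fluorescence Ex 365/Em 440; AC50 from a titration from 0.6 nM upwards.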
# [5] = Cell Viability - BJ (AID 421; calls by dose curve;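 also: potency is read from the fitted curve at half-maximal effect; cells exposed to compound for 40 hours at 37 °C before readout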); conditions: BJ fibroblast viability, qHTS
# Summary of the method: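 Normal human BJ foreskin fibroblasts, 1500/well in complete medium, treated 40 hr at 37 °C. Cellular ATP by CellTiter-Glo luminescence; normalized to DMSO and 100 uM tamoxifen, AC50 from Hill fit.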
# [6] = Cell Viability - Jurkat (AID 426;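 active = dose-dependent loss of cell ATP signal giving a full or clear fitted curve, ranked by lower potency value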; also: potency is read from the fitted curve at half-maximal effect); conditions: qHTS
# Summary of the method: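 Luminescent ATP read-out (CellTiter-Glo, 20 min at room temperature) after 40 hr compound exposure at 37 °C of Jurkat E6-1 cells, 5000/well. Decreased ATP taken as cytotoxicity; AC50 from standard Hill equation.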
# [7] = Cell Viability - Hek293 (AID 427;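 active = compounds whose dose-response curve shows a full or clear partial loss of cell viability, called from curve shape rather than a numeric limit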;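 also: potency is read from the fitted curve at half-maximal effect; cells exposed to compound for 40 hours at 37 °C before reading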); conditions: qHTS
# Summary of the method: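 HEK293 cells in complete medium were exposed to compound for 40 hr at 37 °C, then cellular ATP was read by CellTiter-Glo luminescence. Data were normalized to DMSO (basal) and 100 uM tamoxifen (100% inhibition), and AC50 came from Hill fits.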
# [8] = Cell Viability - HepG2 (AID 433; calls by dose curve;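 also: potency is read from the fitted curve at half-maximal effect; potency for ATP loss meaning cytotoxicity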); conditions: qHTS
# Summary of the method: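 Cytotoxicity read as ATP loss (CellTiter-Glo luminescence) after 40 hr compound exposure of HepG2, 1500 cells/well, 37 °C. AC50 by Hill equation; 0% set by DMSO, 100% inhibition by 100 uM tamoxifen.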
# [9] = Cell Viability - MRC5 (AID 434; calls by dose curve;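 also: potency is read from the fitted curve at half-maximal effect; potency reflects cytotoxicity seen as loss of intracellular ATP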); conditions: MRC5 lung fibroblast viability, qHTS
# Summary of the method: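 ATP luminescence read-out (CellTiter-Glo, 20 min RT) after 40 hr, 37 °C compound exposure of 1500 MRC5 cells/well. Data normalized to DMSO (basal) and 100 uM tamoxifen (100% inhibition); AC50 from standard Hill equation.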
# [10] = Cell Viability - SK-N-SH (AID 435; calls by dose curve; also: potency is read from the fitted curve at half-maximal effect); conditions: SK-N-SH neuroblastoma cell viability qHTS
# Summary of the method: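 qHTS cytotoxicity: CellTiter-Glo ATP luminescence after 40 h compound exposure of human neuroblastoma SK-N-SH cells at 37 °C. AC50 derived by Hill-equation fitting, with DMSO as basal and 100 uM tamoxifen as full inhibition.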
# Chain of Cytochrome P450 1A2 (Homo sapiens) (P05177 whole entry, looked up): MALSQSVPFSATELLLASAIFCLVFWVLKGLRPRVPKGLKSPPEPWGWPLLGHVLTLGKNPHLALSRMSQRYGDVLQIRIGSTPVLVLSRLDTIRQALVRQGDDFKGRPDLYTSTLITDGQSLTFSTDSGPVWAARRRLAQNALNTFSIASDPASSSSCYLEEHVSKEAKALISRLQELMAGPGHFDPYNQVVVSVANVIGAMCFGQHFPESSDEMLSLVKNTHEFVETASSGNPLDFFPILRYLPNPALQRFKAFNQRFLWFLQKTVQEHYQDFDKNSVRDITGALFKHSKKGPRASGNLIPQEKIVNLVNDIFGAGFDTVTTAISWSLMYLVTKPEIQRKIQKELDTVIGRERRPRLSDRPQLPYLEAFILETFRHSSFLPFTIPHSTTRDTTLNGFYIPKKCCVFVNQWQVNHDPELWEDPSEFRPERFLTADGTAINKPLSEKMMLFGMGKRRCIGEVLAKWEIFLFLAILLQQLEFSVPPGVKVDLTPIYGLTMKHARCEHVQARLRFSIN
# Chain of Lysosomal acid glucosylceramidase (Homo sapiens) (P04062 whole entry, looked up): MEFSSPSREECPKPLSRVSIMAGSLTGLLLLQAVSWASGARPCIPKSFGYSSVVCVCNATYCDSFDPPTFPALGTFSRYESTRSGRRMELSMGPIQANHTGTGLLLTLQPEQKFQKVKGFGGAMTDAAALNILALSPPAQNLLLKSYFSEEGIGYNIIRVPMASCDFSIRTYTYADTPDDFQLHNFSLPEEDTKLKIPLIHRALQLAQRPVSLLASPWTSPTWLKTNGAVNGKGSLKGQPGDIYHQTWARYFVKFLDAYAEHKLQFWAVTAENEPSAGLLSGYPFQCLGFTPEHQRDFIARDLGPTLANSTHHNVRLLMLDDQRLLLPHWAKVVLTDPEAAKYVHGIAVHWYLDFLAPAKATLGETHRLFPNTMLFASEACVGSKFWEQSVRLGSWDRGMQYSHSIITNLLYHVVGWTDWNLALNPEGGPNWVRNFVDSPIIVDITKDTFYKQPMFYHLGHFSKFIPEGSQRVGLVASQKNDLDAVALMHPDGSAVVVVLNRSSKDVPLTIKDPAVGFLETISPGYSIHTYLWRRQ
smiles,measurement,setting,value
CNCC[C@H](Oc1ccc(C(F)(F)F)cc1)c1ccccc1,"activity change, negative = inhibition",[1]; at 17.2 µM (top of the series),21.4%
same,"activity change, negative = inhibition",[1]; at 38 µM (top of the series),29.8% and 23.7%
same,Potency,[2],20 µM (active) and 5.01 µM (active) and 31.6 µM (active)
same,"activity change, negative = inhibition",[3],-28% and -21.6% and -27.9%
COc1ccccc1N1CCN(CCCCNS(=O)(=O)c2cccc3c(N(C)C)cccc23)CC1,"activity change, negative = inhibition",[1]; at 38 µM (top of the series),1.98%
same,Potency,[2],inactive
Cc1nc2sccn2c(=O)c1CCN1CCC(=C(c2ccccc2)c2ccc(F)cc2)CC1,"activity change, negative = inhibition",[1]; at 17.2 µM (top of the series),-10.2%
same,"activity change, negative = inhibition",[1]; at 38 µM (top of the series),8.49%
COc1cc(OC)c(/C=C2/C(=O)Nc3ccccc32)c(OC)c1,"activity change, negative = inhibition",[1]; at 38 µM (top of the series),-28.2%
same,Potency,[2],501 nM (active)
same,"activity change, negative = inhibition",[3],-8.19%
O=S(=O)(c1cccc2c(I)cccc12)N1CCCNCC1,"activity change, negative = inhibition",[1]; at 38 µM (top of the series),5.61%
same,Potency,[2],10000 nM (active)
same,"activity change, negative = inhibition",[3],-18.6%
Clc1ccccc1-c1nc(-c2ccncc2)no1,Potency,[4],> 11.4 µM
same,"activity change, negative = inhibition",[1]; at 7.69 µM (top of the series),-0.307%
same,Potency,[2],79.4 nM (active)
same,"activity change, negative = inhibition",[3],-8.15% [at 7.69 µM]
CCOc1ccc2nc(S(N)(=O)=O)sc2c1,"activity change, negative = inhibition",[1]; at 17.2 µM (top of the series),7.72%
Cn1c(=O)c2[nH]c(-c3ccccc3)nc2n(C)c1=O,"activity change, negative = inhibition",[1]; at 38 µM (top of the series),14.7%
same,Potency,[2],2000 nM (active)
same,"activity change, negative = inhibition",[3],3.48%
c1cnc2c(c1)ccc1cccnc12,Potency,[4],> 11.4 µM
same,"activity change, negative = inhibition",[1]; at 7.69 µM (top of the series),-13.2%
same,"activity change, negative = inhibition",[1]; at 38 µM (top of the series),0.206%
same,Potency,[2],3.98 µM (active) and 2 µM (active)
same,Potency,[5],> 92 µM
same,Potency,[6],8.24 µM (active)
same,Potency,[7],2.4 µM (active)
same,Potency,[8],4.55 µM (active)
same,Potency,[9],> 92 µM
same,Potency,[10],3.86 µM (active)
